Several values for one entry are separate records, joined by “and”; a condition that tells them apart may be missing. Identical values can stand only once. Inconclusive results are not listed. Activity calls are given as the source filed them. Unless noted, the call rests on the fitted dose curve; in most records, active means well fitted curve in the direction sought with a large enough effect; inconclusive means small, poorly fitted or top-dose-only effect, or another doubt; inactive means no such curve, though single readings can be large; an effect the other way counts as inactive or inconclusive.
Assays:
[1] = Cytotoxicity counterscreen for NFkB agonists and antagonists (AID 624476);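 further: cells exposed to compound for 48 hours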; further: potency means the concentration at half of the fitted maximal effect
[2] = qHTS Assay for Identification of Small Molecule Antagonists for NFkB Signaling Pathway. (AID 624479; calls by dose curve;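 further: pathway stimulated with TNF alpha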; further: potency means the concentration at half of the fitted maximal effect)
[3] = Cell Proliferation Assay against the HBL1 Cell Line (AID 651646); conditions: HBL1 DLBCL cells; at 46.1 µM (top of the series);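 further: cells exposed to compound for 48 h before reading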
Summary of the method: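 After a 48 h incubation of 500 HBL1 cells/well in phenol red-free RPMI plus 5% FBS, relative luciferase units from CellTiter-Glo gave percent activity against DMSO and 9.2 uM bortezomib (final) controls.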

[4] = Cell Proliferation Assay against the TMD8 Cell Line (Caspase readout at 8 hrs) (AID 651713); further: potency means the concentration at half of the fitted maximal effect
Summary of the method: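 Luminescent caspase 3/7 assay; TMD8 cells, 8 h treatment at 37C, 5% CO2. Normalisation: DMSO 0%, 9.2 uM bortezomib 100%.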

[5] = target: Tyrosine-protein kinase Yes (Homo sapiens) (UniProt P07947); test: qHTS for small molecule inhibitors of Yes1 kinase: Primary Screen (AID 686947); further: nearly all actives have a fitted effect of over 60% in size; further: potency means the concentration at half of the fitted maximal effect
Sequence of Tyrosine-protein kinase Yes (Homo sapiens) (P07947 whole entry, looked up): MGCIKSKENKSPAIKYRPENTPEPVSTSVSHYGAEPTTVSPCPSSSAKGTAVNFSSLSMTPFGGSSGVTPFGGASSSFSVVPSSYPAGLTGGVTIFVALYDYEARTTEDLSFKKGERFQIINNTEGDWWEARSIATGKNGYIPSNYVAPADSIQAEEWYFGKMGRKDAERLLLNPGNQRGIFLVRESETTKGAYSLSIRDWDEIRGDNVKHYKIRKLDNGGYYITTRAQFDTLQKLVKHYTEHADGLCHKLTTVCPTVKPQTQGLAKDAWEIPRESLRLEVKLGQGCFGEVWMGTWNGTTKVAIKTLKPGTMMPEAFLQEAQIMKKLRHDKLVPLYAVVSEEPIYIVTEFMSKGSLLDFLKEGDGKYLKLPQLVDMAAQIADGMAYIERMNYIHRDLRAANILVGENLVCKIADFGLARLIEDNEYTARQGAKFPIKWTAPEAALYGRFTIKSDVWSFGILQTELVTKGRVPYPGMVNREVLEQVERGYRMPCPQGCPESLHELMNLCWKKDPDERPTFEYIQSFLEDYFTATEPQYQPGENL
Summary of the method: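 In this qHTS format, inhibition is expressed relative to DMSO controls with enzyme (maximum) and without enzyme (minimum). The 60 min room-temperature reaction uses 0.1 mM ATP, with ADP detected by luminescence.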

[6] = qHTS for small molecule inhibitors of Yes1 kinase: Counter Assay (AID 686950);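 further: no kinase present so only ADP-Glo detection of a fixed ADP amount is tested; luminescence from ADP-Glo reporting ADP in a fixed ATP and ADP mixture; 0% = DMSO wells with ATP plus ADP and -100% = ATP-only wells without ADP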
Summary of the method: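 Measuring interference with ADP-Glo, the assay ran 60 min at room temperature on an ATP/ADP mix lacking enzyme. Values were normalized to ATP-plus-ADP (maximum) and ATP-only (minimum) DMSO controls.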

[7] = Cell Proliferation Assay against the TMD8 Cell Line (AID 651645); conditions: TMD8 DLBCL cell line proliferation/viability; at 46.1 µM (top of the series);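 further: cells exposed to compound for 48 h before reading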
Summary of the method: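 Viability by CellTiter-Glo after 48 h compound exposure of 500 log-phase TMD8 cells per well (RPMI, 5% FBS). Percent activity scaled between DMSO (100%) and 9.2 uM final bortezomib (0%).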

[8] = Cell Proliferation Assay against the TMD8 Cell Line (Caspase readout at 16 hrs) (AID 651712); further: potency means the concentration at half of the fitted maximal effect
Summary of the method: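 16 h, 37 °C, TMD8 (500 cells/well), RPMI/5% FBS no phenol red; Caspase-Glo 3/7, 15 min RT, luminescence; %act: DMSO 0, bortezomib 9.2 uM final 100.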

[9] = qHTS Assay for Identification of Small Molecule Agonists for NFkB Signaling Pathway. (AID 624478);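 further: compounds tested together with TNF alpha at its EC50 of 10 pM; 0% is about no effect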
Summary of the method: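 Assay medium contained 0.5% FBS and 10 mM HEPES pH 7.3. Compounds were added together with TNF alpha (10 pM final), incubated 5 h at 37 C, and the beta-lactamase signal was measured fluorometrically.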

| Compound | Potency [1] | Potency [2] | viability, percent of control [3] | Potency [4] | Potency [5] | outcome [6] | viability (% of control) [7] [%] | Potency [8] | outcome [9] |
| --- | --- | --- | --- | --- | --- | --- | --- | --- | --- |
| O=C(C=Cc1c(C(=O)O)[nH]c2cc(Cl)cc(Cl)c12)Nc1ccccc1 | inactive | inactive | 112% | inactive | inactive | inactive | – | – | – |
| COc1ccc(OC)c(-c2nnc3ccc(-c4ccc(OC)c(O[C@@H]5CCOC5)c4)nn23)c1 | inactive | – | 42.3% | – | inactive | inactive | 15.1 | 20.9 µM (active) | – |
| O=C(NCCCNc1nc(Nc2cccc(NC(=O)N3CCCC3)c2)ncc1I)c1cccs1 | – | 9.43 µM (active) and 5.3 µM (active) | 26.8% and 21.3% | 26.4 µM (active) and 29.6 µM (active) | 1.37 µM (active) and 1.22 µM (active) | inactive | – | – | inactive |
| CC(C)c1ccccc1Cc1cc(C(=O)Nc2ccc(S(=O)(=O)c3ccccc3C(C)(C)C)cc2)c(O)c(O)c1O | 14.8 µM (active) | 13.3 µM (active) | 21.6% | – | – | inactive | – | 6.62 µM (active) | – |
| CCC[C@H](NC(=O)C(C#N)=Cc1cccc(Br)n1)c1ccccc1 | 2.96 µM (active) | 2.11 µM (active) | 2.62% | 1.87 µM (active) | inactive | inactive | – | – | – |
| O=C(c1ccc(Nc2nccc(-c3cc4ccccc4s3)n2)cc1)N1CCC(N2CCCC2)CC1 | – | 0.266 µM (active) | 0.745% | – | 68.8 nM (active) | inactive | 0.477 | inactive | inactive |
| CCCCCN(CCC12CC3CC(CC(C3)C1)C2)C(=O)NCCCc1ccncc1 | 23.5 µM (active) | 21.1 µM (active) | 1.97% | 23.5 µM (active) | inactive | inactive | – | – | – |
| COc1cc2ncn(-c3cc(OCc4ccccc4C(F)(F)F)c(C(N)=O)s3)c2cc1OC | inactive | inactive | 41.7% | inactive | inactive | inactive | – | – | – |
| C=CCn1c(=O)c2cnc(Nc3ccc(N4CCN(C)CC4)cc3)nc2n1-c1cccc(C(C)(C)O)n1 | 1.66 µM (active) | – | 31.1% | – | 43.4 nM (active) | inactive | 11.5 | – | – |
| Cn1cc(-c2[nH]c3cc(NC(=O)[C@H](N)C4CCCCC4)cc4c3c2C=NNC4=O)cn1 | – | inactive | 21.5% | – | – | inactive | 2.55 | – | inactive |
| CC(C)(C)OC(=O)Nc1ccc(-c2cc(C(=O)NCCCCCCC(=O)NO)no2)cc1 | – | inactive | 3.39% | – | inactive | inactive | 2.43 | – | inactive |
| C=CC(=O)Nc1cc2c(Nc3ccc(F)c(Cl)c3)ncnc2cc1OCCCN1CCOCC1 | 23.5 µM (active) | 16.8 µM (active) | 0.769% | 14.8 µM (active) | – | inactive | – | – | – |
| C1Cc2[nH]nc(-c3nn[nH]n3)c2C1 | inactive | inactive | 91.7% | inactive | inactive | inactive | – | inactive | – |
| CN1CCC(CNc2ccc3ncc(-c4cccc(OC(F)(F)F)c4)n3n2)CC1 | 26.4 µM (active) | 23.7 µM (active) | 3.91% | 23.5 µM (active) | 97.2 nM (active) | inactive | – | – | – |
| c1ccc2c(CCNc3ccc(Nc4ccncc4)cc3)c[nH]c2c1 | inactive | 10.6 µM (active) | 22.1% | – | inactive | inactive | – | 23.5 µM (active) | – |
| COc1cc2c(Oc3ccc(NC(=O)C4(C(=O)Nc5ccc(F)cc5)CC4)cc3F)ccnc2cc1OCCCN1CCOCC1 | 16.6 µM (active) | 16.8 µM (active) | 3.9% | – | – | inactive | 2.25 | – | – |
| Cn1c(=O)n(-c2ccc(C(C)(C)C#N)cc2)c2c3cc(-c4cnc5ccccc5c4)ccc3ncc21 | – | inactive | 38.2% | – | inactive | inactive | 10.6 | – | inactive |
| N#CCNC(=O)c1ccc(-c2ccnc(Nc3ccc(N4CCOCC4)cc3)n2)cc1 | – | 0.668 µM (active) | 25.4% | – | 972 nM (active) | inactive | 7.51 | – | inactive |
| CCN(CC)CCCCNc1ncc2cc(-c3cc(OC)cc(OC)c3)c(NC(=O)NC(C)(C)C)nc2n1 | – | – | 7.6% | 26.4 µM (active) | 9720 nM (active) | inactive | – | – | inactive |
